This passage reports binding signal results from PMC7862700, “An all-to-all approach to the identification of sequence-specific readers for epigenetic DNA modifications on cytosine”.

What all share (test): DAPPL (digital affinity profiling via proximity ligation, sequencing); 10 mM Tris-HCl pH 7.5, 50 mM NaCl, 1 mM DTT, 4% glycerol, room temperature, 30 min; GST-TFs on glutathione beads, 16-mer random dsDNA library, 0.1% formaldehyde crosslink after washing; high values mean tight binding
Assay [1] concerns the target T1, FLI1 (Homo sapiens, UniProt Q01543 1-452).
T1 sequence: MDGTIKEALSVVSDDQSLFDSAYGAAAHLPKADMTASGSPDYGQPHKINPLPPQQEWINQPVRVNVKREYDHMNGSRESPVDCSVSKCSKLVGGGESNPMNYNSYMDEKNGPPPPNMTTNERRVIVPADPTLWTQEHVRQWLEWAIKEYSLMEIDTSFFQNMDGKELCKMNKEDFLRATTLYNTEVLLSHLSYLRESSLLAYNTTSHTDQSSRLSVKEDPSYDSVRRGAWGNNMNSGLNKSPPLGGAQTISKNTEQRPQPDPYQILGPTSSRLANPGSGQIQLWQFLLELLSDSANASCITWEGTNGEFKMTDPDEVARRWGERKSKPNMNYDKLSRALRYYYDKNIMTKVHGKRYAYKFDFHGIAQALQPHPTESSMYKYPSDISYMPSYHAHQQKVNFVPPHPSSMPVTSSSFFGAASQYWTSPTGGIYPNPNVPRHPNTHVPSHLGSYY
To be noted: protein: recombinant; tags: N-terminal GST; dsDNA, one strand shown. The method in brief:
(§1)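 Beads coated with glutathione captured GST-fused human transcription factors that had been expressed in yeast, and the factors were then given DNA barcodes and pooled with a tag-only sample. The pools were incubated with 200 nmole of a random double-stranded 16-mer DNA library in Tris/NaCl/DTT/glycerol buffer for 30 min at room temperature, washed, crosslinked with 0.1% formaldehyde and proximity-ligated with BsaI/T4 ligase at 37 °C for 1 h. PCR amplification and Illumina NextSeq500 sequencing came last. Binding signal is each hexamer's read frequency for a factor divided by its frequency for the tag-only sample.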

In assay [2] the target is T2, ELK1 (Homo sapiens, UniProt P19419 1-428).
T2 sequence: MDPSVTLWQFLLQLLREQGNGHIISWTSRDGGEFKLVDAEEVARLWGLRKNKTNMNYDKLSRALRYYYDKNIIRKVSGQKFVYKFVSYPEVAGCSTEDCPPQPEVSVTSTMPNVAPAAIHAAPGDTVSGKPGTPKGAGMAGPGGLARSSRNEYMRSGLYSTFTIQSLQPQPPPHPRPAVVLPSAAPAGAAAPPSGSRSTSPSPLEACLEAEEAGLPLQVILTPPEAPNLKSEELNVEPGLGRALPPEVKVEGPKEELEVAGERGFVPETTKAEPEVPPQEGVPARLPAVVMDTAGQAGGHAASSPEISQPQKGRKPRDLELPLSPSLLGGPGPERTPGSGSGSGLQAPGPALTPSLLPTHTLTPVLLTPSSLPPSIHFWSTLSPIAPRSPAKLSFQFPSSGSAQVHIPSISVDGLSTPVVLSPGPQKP
As to conditions: protein: recombinant; tags: N-terminal GST; dsDNA, one strand shown. The gist of the method: as §1

Assay [3] deals with T3, GABPA (Homo sapiens, UniProt Q06546 1-454).
T3 sequence: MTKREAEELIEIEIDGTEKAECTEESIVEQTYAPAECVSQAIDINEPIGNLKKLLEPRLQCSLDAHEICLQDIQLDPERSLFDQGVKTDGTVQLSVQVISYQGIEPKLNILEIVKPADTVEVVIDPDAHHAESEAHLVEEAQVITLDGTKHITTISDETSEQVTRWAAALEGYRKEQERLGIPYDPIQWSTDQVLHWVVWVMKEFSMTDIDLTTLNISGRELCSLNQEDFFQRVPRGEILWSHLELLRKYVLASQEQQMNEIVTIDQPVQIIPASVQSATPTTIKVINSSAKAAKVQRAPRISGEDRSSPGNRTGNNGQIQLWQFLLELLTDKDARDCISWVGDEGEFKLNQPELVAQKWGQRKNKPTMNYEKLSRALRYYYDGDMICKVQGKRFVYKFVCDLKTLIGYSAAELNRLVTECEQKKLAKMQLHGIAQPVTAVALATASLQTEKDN
To be noted: protein: recombinant; tags: N-terminal GST; dsDNA, one strand shown. The gist of the method: as §1

Assay [4] has as its target T4, ERG (Homo sapiens, UniProt P11308 1-479).
T4 sequence: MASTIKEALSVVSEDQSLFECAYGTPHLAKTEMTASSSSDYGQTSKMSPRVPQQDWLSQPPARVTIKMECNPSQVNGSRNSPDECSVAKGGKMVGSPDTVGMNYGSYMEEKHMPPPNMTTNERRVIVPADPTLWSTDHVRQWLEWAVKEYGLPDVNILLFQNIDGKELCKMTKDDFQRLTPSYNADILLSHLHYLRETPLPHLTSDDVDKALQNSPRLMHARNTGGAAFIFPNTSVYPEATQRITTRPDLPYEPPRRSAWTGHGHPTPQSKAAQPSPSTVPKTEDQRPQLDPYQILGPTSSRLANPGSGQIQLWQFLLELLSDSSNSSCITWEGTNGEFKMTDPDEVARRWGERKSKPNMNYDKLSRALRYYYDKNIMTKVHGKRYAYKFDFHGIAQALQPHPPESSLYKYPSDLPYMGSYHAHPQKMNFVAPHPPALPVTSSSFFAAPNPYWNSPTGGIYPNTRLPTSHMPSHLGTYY
As to conditions: protein: recombinant; tags: N-terminal GST; dsDNA, one strand shown. The gist of the method: as §1

Assay [5] concerns the target ELF1 (Homo sapiens, UniProt P32519 1-619). To be noted: protein: recombinant; tags: N-terminal GST; dsDNA, one strand shown. The gist of the method: as §1
Assay [6] concerns the target T5, EHF (Homo sapiens, UniProt Q9NZC4 1-300).
T5 sequence: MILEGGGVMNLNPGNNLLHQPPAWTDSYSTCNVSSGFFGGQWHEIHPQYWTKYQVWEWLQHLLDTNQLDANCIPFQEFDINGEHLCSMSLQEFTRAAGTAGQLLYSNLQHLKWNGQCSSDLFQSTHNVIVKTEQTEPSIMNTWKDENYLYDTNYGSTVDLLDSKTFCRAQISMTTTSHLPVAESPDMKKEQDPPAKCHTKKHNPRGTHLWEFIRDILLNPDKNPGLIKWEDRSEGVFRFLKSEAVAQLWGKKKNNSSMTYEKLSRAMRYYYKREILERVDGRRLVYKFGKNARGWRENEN
As to conditions: protein: recombinant; tags: N-terminal GST; dsDNA, one strand shown. The gist of the method:
as §1

The target in assay [7] is SPI1 (Homo sapiens, UniProt P17947 1-270). To be noted: protein: recombinant; tags: N-terminal GST; dsDNA, one strand shown. The method in brief:
as §1

Assay [8] has as its target SPIB (Homo sapiens, UniProt Q01892 1-262). As to conditions: protein: recombinant; tags: N-terminal GST; dsDNA, one strand shown. The gist of the method:
as §1

Assay [9] deals with T6, ELK3 (Homo sapiens, UniProt P41970 1-407).
T6 sequence: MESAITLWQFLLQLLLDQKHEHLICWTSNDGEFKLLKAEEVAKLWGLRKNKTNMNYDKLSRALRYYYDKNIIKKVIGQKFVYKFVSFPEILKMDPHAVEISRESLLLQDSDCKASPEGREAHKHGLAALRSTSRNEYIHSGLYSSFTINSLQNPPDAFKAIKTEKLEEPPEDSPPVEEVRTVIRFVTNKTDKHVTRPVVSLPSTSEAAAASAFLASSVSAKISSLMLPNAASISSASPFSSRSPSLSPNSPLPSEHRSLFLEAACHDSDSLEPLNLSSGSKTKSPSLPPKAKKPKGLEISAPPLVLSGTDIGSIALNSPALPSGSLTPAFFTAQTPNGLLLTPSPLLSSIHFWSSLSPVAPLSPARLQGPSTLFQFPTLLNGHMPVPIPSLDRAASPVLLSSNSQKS
To be noted: protein: recombinant; tags: N-terminal GST; dsDNA, one strand shown. The gist of the method:
as §1

Assay [10] has as its target T7, FEV (Homo sapiens, UniProt Q99581 1-238).
T7 sequence: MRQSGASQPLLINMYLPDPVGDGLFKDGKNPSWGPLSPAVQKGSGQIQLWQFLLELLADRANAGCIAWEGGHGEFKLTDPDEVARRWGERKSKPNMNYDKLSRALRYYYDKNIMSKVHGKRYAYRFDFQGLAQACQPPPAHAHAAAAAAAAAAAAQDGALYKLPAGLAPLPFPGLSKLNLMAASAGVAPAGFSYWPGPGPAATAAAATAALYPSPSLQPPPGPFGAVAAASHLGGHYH
As to conditions: protein: recombinant; tags: N-terminal GST; dsDNA, one strand shown. The gist of the method:
as §1

Assay [11] has as its target ETV5 (Homo sapiens, UniProt P41161 1-510). As to conditions: protein: recombinant; tags: N-terminal GST; dsDNA, one strand shown. The method in brief: as §1
In assay [12] the target is HSF1 (Homo sapiens, UniProt Q00613 1-529). To be noted: protein: recombinant; tags: N-terminal GST; chain copies: 3; dsDNA, one strand shown. The method in brief:
as §1

For assay [13], the target named is ELF4 (Homo sapiens, UniProt Q99607 1-663). To be noted: protein: recombinant; tags: N-terminal GST; dsDNA, one strand shown. The method in brief: as §1
Assay [14] addresses T8, ELK4 (Homo sapiens, UniProt P28324-2 1-405).
T8 sequence: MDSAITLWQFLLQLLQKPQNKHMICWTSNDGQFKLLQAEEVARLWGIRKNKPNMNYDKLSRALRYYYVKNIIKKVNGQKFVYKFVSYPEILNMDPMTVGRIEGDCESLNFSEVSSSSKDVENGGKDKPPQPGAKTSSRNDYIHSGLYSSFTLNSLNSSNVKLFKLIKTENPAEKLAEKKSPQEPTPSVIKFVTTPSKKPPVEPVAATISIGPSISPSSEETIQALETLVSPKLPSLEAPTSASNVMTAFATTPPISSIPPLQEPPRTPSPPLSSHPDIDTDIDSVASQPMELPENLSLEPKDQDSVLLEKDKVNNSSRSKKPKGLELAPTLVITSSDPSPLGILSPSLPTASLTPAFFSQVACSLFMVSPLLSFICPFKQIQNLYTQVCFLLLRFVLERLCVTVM
As to conditions: protein: recombinant; tags: N-terminal GST; dsDNA, one strand shown. The gist of the method:
as §1

The target of assay [15] is T9, ETV2 (Homo sapiens, UniProt O00321 1-342).
T9 sequence: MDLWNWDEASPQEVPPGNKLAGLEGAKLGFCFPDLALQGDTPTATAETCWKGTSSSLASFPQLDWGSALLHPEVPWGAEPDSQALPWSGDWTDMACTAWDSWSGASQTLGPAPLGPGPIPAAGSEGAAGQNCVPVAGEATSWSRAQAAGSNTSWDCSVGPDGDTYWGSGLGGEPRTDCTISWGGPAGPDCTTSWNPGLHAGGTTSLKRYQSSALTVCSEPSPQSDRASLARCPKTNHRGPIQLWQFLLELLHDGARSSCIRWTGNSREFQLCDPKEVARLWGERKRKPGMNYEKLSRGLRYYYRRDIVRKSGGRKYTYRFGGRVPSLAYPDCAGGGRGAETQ
To be noted: protein: recombinant; tags: N-terminal GST; dsDNA, one strand shown. The gist of the method:
as §1

In assay [16] the target is T10, ELF3 (Homo sapiens, UniProt P78545 1-371).
T10 sequence: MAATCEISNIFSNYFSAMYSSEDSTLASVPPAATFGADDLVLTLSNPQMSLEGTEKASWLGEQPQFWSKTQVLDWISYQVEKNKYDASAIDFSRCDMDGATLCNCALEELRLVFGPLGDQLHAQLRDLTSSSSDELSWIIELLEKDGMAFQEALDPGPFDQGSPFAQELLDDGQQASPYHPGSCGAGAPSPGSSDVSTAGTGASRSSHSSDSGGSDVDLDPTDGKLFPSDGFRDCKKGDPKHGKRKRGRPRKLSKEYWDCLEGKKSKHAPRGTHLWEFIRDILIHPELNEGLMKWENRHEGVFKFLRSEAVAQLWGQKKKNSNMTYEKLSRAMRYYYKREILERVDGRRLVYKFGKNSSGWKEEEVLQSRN
To be noted: protein: recombinant; tags: N-terminal GST; dsDNA, one strand shown. The gist of the method: as §1

For assay [17], the target named is CRX (Homo sapiens, UniProt O43186 1-299). To be noted: protein: recombinant; tags: N-terminal GST; dsDNA, one strand shown. The method in brief:
as §1

The target in assay [18] is ETV1 (Homo sapiens, UniProt P50549 1-477). To be noted: protein: recombinant; tags: N-terminal GST; dsDNA, one strand shown. The gist of the method:
as §1

ELF1, sequence (P32519 whole entry): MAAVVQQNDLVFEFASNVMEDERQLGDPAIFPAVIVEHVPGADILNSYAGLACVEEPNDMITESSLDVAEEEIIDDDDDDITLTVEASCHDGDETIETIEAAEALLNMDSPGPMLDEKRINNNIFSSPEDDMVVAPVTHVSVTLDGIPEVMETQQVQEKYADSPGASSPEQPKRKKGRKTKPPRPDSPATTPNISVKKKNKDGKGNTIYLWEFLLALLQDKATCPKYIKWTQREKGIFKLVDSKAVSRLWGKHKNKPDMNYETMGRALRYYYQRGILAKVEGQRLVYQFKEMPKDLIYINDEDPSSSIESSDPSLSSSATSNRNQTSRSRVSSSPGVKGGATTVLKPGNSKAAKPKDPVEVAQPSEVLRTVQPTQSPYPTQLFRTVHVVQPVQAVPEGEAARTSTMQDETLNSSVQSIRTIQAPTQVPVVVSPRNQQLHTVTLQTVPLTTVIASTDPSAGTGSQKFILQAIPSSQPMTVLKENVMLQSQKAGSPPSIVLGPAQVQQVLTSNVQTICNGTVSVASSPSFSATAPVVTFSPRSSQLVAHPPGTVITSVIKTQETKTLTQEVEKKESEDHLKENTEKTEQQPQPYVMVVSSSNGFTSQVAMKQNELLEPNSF
SPIB, sequence (Q01892 whole entry): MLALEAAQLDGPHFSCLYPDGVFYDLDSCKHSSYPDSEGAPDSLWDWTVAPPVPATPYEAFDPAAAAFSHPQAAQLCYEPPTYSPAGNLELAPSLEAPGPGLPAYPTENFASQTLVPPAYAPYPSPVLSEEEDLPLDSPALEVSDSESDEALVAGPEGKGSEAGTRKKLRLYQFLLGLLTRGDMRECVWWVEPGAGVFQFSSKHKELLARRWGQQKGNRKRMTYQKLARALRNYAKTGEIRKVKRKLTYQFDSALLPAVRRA
HSF1, sequence (Q00613 whole entry): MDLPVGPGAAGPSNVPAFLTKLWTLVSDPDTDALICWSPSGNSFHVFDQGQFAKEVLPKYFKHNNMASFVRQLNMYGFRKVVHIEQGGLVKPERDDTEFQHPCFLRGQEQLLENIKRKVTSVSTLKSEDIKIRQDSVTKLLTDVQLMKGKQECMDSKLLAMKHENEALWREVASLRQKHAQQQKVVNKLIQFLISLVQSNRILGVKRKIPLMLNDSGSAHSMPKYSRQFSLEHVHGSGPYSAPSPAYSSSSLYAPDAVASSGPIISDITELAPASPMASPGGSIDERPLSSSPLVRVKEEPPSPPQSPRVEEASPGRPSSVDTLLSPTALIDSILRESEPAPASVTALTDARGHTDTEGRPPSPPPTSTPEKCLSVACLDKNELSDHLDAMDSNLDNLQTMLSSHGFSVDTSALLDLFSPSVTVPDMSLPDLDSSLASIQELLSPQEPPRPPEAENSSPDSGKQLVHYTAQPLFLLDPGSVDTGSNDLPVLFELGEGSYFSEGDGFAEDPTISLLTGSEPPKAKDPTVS
ETV5, sequence (P41161 whole entry): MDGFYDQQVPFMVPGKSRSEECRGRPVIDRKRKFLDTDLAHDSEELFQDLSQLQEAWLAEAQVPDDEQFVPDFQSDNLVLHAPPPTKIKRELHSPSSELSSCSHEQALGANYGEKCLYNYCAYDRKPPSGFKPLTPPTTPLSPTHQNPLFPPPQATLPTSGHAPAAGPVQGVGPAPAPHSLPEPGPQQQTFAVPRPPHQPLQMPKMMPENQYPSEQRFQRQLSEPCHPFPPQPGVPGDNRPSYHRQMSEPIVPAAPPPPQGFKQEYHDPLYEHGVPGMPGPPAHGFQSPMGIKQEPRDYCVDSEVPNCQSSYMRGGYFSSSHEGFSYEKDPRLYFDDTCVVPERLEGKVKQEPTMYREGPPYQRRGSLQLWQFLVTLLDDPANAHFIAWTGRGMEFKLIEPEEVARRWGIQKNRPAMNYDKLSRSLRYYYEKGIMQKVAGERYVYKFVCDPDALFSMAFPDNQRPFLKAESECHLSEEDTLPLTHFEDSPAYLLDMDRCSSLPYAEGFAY
ETV1, sequence (P50549 whole entry): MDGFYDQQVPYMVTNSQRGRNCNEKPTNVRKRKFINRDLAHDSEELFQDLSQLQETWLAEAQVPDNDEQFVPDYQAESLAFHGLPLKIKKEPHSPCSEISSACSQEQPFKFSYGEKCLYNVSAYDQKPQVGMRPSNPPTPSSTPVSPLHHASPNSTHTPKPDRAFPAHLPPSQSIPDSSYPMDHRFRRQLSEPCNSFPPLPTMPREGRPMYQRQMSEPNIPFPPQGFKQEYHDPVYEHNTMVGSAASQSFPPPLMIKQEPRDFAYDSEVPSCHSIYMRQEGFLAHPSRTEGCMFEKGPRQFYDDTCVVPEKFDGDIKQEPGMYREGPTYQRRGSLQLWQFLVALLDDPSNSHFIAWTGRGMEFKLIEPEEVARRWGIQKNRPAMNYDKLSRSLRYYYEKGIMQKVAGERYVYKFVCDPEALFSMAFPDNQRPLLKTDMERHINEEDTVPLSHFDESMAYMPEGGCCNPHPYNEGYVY
ELF4, sequence (Q99607 whole entry): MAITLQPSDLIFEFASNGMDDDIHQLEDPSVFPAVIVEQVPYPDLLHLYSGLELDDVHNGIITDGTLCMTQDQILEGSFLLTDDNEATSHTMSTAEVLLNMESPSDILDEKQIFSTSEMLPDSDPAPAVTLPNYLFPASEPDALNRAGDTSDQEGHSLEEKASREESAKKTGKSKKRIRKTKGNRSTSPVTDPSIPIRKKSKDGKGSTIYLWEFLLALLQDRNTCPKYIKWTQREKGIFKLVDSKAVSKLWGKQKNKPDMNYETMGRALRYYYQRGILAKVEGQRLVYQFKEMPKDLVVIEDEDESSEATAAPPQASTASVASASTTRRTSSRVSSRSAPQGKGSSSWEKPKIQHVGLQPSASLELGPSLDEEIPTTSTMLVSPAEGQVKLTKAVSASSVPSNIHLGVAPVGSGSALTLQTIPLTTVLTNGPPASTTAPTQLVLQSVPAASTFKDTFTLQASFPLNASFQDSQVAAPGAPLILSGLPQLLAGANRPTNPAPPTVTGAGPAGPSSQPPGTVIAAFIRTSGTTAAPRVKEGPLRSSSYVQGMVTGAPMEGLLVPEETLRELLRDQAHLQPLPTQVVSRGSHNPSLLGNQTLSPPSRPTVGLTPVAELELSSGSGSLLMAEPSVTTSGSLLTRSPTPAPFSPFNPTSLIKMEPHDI
CRX, sequence (O43186 whole entry): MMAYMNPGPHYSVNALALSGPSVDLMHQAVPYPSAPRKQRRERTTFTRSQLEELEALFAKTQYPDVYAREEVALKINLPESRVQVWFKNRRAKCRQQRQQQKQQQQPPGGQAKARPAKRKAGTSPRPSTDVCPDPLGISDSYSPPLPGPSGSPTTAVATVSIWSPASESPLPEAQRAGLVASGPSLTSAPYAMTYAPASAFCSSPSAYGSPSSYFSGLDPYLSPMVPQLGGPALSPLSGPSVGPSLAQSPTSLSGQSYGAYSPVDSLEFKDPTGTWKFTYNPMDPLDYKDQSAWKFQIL

AAAAGA: the binding signal in [1] is 1.11 fold enrichment (6-mer frequency, TF over GST control); in assay [2], 1.19 fold enrichment (6-mer frequency, TF over GST control); in [3] it was 1.19 fold enrichment (6-mer frequency, TF over GST control); in [4], 1.06 fold enrichment (6-mer frequency, TF over GST control); in assay [5], 1.06 fold enrichment (6-mer frequency, TF over GST control); in [6], 1.2 fold enrichment (6-mer frequency, TF over GST control). For the same sequence, the binding signal was 1.5 fold enrichment (6-mer frequency, TF over GST control) in assay [7]; 1.26 fold enrichment (6-mer frequency, TF over GST control) in [8]; 1.11 fold enrichment (6-mer frequency, TF over GST control) in [9]; 1.07 fold enrichment (6-mer frequency, TF over GST control) in assay [10]; 1.12 fold enrichment (6-mer frequency, TF over GST control) in assay [11]; 1.43 fold enrichment (6-mer frequency, TF over GST control) in [12]. For the same sequence, the binding signal was 1.2 fold enrichment (6-mer frequency, TF over GST control) in assay [13]; 1.2 fold enrichment (6-mer frequency, TF over GST control) in [14]; 1.1 fold enrichment (6-mer frequency, TF over GST control) in [15]; 1.17 fold enrichment (6-mer frequency, TF over GST control) in assay [16]; 1.28 fold enrichment (6-mer frequency, TF over GST control) in assay [17]; 1.14 fold enrichment (6-mer frequency, TF over GST control) in assay [18].
